According to PubChem BioAssay (NCATS):
“And” between values parts separate entries of the source, which are not always exact repeats. Equal values may be shown once. Records with an inconclusive call do not appear. Entries that show only a call come without a potency. Unmarked numbers belong to inactive results. The source made the active and inactive calls. Calls come from the whole dose curve; as a rule, active = well fitted curve in the direction sought with a large enough effect; inconclusive = small, poorly fitted or top-dose-only effect, or another doubt; inactive = no such curve, though single readings can be large; an effect the other way counts as inactive or inconclusive.

Legend:
[1] = Viability qHTS for spleen associated tyrosine kinase inhibitor (SYKi) naive MV4-11 cells (AID 1963823); note: nearly all actives have a fitted effect of over 40% in size; note: potency is the fitted concentration of half-maximal effect
In short: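 Read-out: CellTiter-Glo luminescence. Exposure: 72 hr, 37 C, 5% CO2, 95% humidity. Cells: MV4-11 without SYK inhibitor history, 500/well, qHTS format.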

[2] = Quantitative highthroughput screen to assess conditional lethalithy of NOMO1 cells grown in RPMI1640 with untreated serum (RPMI+s) (AID 1963876); note: nearly all actives have a fitted effect of over 35% in size; note: potency is the fitted concentration of half-maximal effect
In short: (§1)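 Each medium arm—HPLM with 10% dialyzed FBS, or RPMI1640 with 5 mM glucose and 10% untreated or dialyzed FBS—was screened against an 11-point, 3-fold compound titration for 48 h at 37 °C, with CellTiter-Glo luminescence as endpoint.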

[3] = Quantitative highthroughput screen to assess conditional lethalithy of NOMO1 cells grown in RPMI1640 with dialyzed fetal bovine serum (RPMI+ds) (AID 1963877); note: nearly all actives have a fitted effect of over 30% in size; note: potency is the fitted concentration of half-maximal effect; for Viability: series mostly up to about 46 µM
In short: as §1

[4] = Quantitative highthroughput screen to assess conditional lethalithy of P12 Ichikawa cells grown in Human Plasma-Like Medium with dialyzed fetal bovine serum (HPLM+ds) (AID 1963879); details: Potency: viability; note: series mostly up to about 46 µM; nearly all actives have a fitted effect of over 35% in size
In short: as §1

[5] = Quantitative highthroughput screen to assess conditional lethalithy of P12 Ichikawa cells grown in RPMI1640 with dialyzed fetal bovine serum (RPMI+ds) (AID 1963880); details: Potency: P12-Ichikawa viability; note: nearly all actives have a fitted effect of over 35% in size; note: potency is the fitted concentration of half-maximal effect
In short: as §1

[6] = Quantitative highthroughput screen to assess conditional lethalithy of P12 Ichikawa cells grown in RPMI1640 with untreated serum (RPMI+s) (AID 1963881); details: Potency: viability; note: nearly all actives have a fitted effect of over 35% in size; note: potency is the fitted concentration of half-maximal effect; for Viability: series mostly up to about 46 µM
In short: as §1

[7] = Cellular viability qHTS for adrenocortical cancer (ACC) cell line SW-13 (AID 1963989); details: SW-13 ACC cells viability, CellTiter-Glo, 48 h; activity (max response): stronger effect = lower value; note: nearly all actives have a fitted effect of over 65% in size; note: potency is the fitted concentration of half-maximal effect;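 for activity (max response): cells grown in serum-free medium with ITS supplement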
In short: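 48 h treatment, SW-13 in ITS/DMEM serum-free; doses up to 46 uM; readout CellTiter-Glo luminescence; curve fit four-parameter logistic.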

[8] = Cellular viability qHTS for adrenocortical cancer (ACC) cell line NCI-H295R (AID 1963990); note: nearly all actives have a fitted effect of over 60% in size; note: potency is the fitted concentration of half-maximal effect
In short: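 Compound titrations (up to 46 uM final) are applied to NCI-H295R cultures for 48 h at 37C. Viable cell number is estimated by CellTiter-Glo signal, normalised to DMSO and doxorubicin controls.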

[9] = Quantitative highthroughput screen to assess conditional lethalithy of SEM cells grown in RPMI1640 with dialyzed fetal bovine serum (RPMI+ds) (AID 1963884); note: nearly all actives have a fitted effect of over 35% in size; note: potency is the fitted concentration of half-maximal effect; for Viability: series mostly up to about 46 µM
In short: as §1

[10] = Quantitative highthroughput screen to assess conditional lethalithy of NOMO1 cells grown in Human Plasma-Like Medium with dialyzed fetal bovine serum (HPLM+ds) (AID 1963878); note: nearly all actives have a fitted effect of over 35% in size
In short: as §1

[11] = Quantitative highthroughput screen to assess conditional lethalithy of SEM cells grown in Human Plasma-Like Medium with dialyzed fetal bovine serum (HPLM+ds) (AID 1963882)
In short: as §1

SMILES | Potency [1] | Potency [2] | Potency [3] | Potency [4] | Potency [5] | Potency [6] | activity (max response) [7] [%] | Potency [8] | Potency [9] | Potency [7] | Potency [10] | Potency [11]
CC(C)(C)c1cc(NC(=O)Nc2ccc(-c3cn4c(n3)sc3cc(OCCN5CCOCC5)ccc34)cc2)no1 | inactive | inactive | inactive | inactive | inactive | inactive | 1.45 | inactive | – | – | – | –
CS(=O)(=O)CCNCc1ccc(-c2ccc3ncnc(Nc4ccc(OCc5cccc(F)c5)c(Cl)c4)c3c2)o1 | 20.6 µM (active) and 14.8 µM (active) | 18.7 µM (active) | – | inactive | 18.7 µM (active) | 18.7 µM (active) | – | 23.1 µM (active) and 17.8 µM (active) | 23.5 µM (active) | 18.4 µM (active) and 14.1 µM (active) | – | –
O=C(O)C(O)Cc1ccc(O)c(O)c1 (configuration not stated) | 17.1 µM (active) | inactive | 13.2 µM (active) | inactive | inactive | inactive | -1.27 | inactive | – | – | – | –
Cc1cc2c(F)c(Oc3ncnn4cc(OC[C@@H](C)O)c(C)c34)ccc2[nH]1 | 5.9 µM (active) | inactive | – | – | – | 18.7 µM (active) | – | inactive | 9.35 µM (active) | – | inactive | –
N[C@@H](CC(=O)N1CCn2c(nnc2C(F)(F)F)C1)Cc1cc(F)c(F)cc1F | inactive | – | inactive | inactive | inactive | inactive | -2.25 | inactive | – | – | inactive | –
c1coc(CNc2ncnc3nc[nH]c23)c1 | inactive | inactive | – | inactive | inactive | inactive | -0.681 | – | inactive | – | inactive | inactive
Cc1cccc(Nc2nc(-c3ccncc3)cs2)c1 | 8.2 µM (active) | inactive | inactive | – | 18.7 µM (active) | – | – | 25.1 µM (active) | – | – | – | –
